Potency data for 23 compounds are collected here from PubChem BioAssay (NCATS).

Results filed as inconclusive are left out. The source made the active and inactive calls. Calls come from the whole dose curve; as a rule, active = well fitted inhibition curve with a large enough effect; inconclusive = small, poorly fitted or top-dose-only effect; inactive = flat fitted curve, though single readings scatter.

Holding throughout (assay): qHTS profiling for inhibitors of Plasmodium falciparum proliferation (AID 504749); note: nearly all actives have a fitted effect of over 60% in size
Common to all, as to conditions: P. falciparum in erythrocytes, SYBR Green DNA, 72 h; series mostly up to 28.7 µM
(In general: qHTS replaces the single test concentration by a dilution series.)

For one experiment, the system named is CP203. The procedure, abridged:
(§1)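 P. falciparum-infected erythrocytes (0.3% parasitemia, 2.5% hematocrit final) were exposed to compounds for 72 h at 37 C in 5% CO2, then lysed with SYBR Green buffer overnight at room temperature; parasite DNA fluorescence was normalized to artemisinin and DMSO controls.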

For a further experiment, the system named is CP211. The procedure, abridged:
as §1

The subject of a further experiment is CP215. The procedure, abridged: as §1
A further experiment has as its system CP217. The procedure, abridged:
as §1

For another experiment, the system named is CP237. The procedure, abridged: as §1
A further experiment has as its system CP238. The procedure, abridged:
as §1

For a further experiment, the system named is CP247. An outline of the steps: as §1
In another experiment the test system is CP250. The procedure, abridged:
as §1

The next experiment concerns CP252. An outline of the steps:
as §1

For another experiment, the system named is CP256. The procedure, abridged:
as §1
Potency is the fitted concentration of half-maximal effect.

Consider `CCCC(C)C1(CC)C(=O)NC(=O)NC1=O` (centres undefined), for which the Potency entry in the experiment with CP203, with CP211, in the experiment on CP215, with CP217, in the experiment on CP237 and in the experiment on CP238 was “inactive” throughout. In addition, the Potency result with CP247, in the experiment with CP250, in the experiment on CP252 and in the experiment on CP256 was “inactive” throughout.

As to `C/C(=C\c1csc(C)n1)[C@@H]1C[C@@H]2O[C@]2(C)CCC[C@H](C)[C@H](O)[C@@H](C)C(=O)C(C)(C)[C@@H](O)CC(=O)O1`, the Potency with CP203 was 0.0024 µM (active); in the experiment with CP211, 3 nM (active); in the experiment on CP215 it was 3.8 nM (active); in the experiment with CP217, 4 nM (active); with CP237, 0.0016 µM (active); in the experiment with CP238, 0.0032 µM (active). In addition, the Potency is 2.8 nM (active) in the experiment on CP247, 7.1 nM (active) in the experiment with CP250, 0.0035 µM (active) in the experiment with CP252 and 0.0022 µM (active) in the experiment on CP256.

For `O=[N+]([O-])C(Br)(CO)CO`, the Potency result in the experiment with CP203, with CP211, in the experiment on CP215, with CP217, in the experiment on CP237 and in the experiment on CP238 was “inactive” each time. Besides, the Potency result in the experiment on CP247, with CP250, in the experiment on CP252 and in the experiment on CP256 was “inactive” throughout.

In the case of `CC[N+](C)(CC)CCOC(=O)C(O)(c1ccccc1)c1ccccc1`, the Potency result with CP203, with CP211, in the experiment on CP215, with CP217, with CP237 and in the experiment with CP238 was “inactive” in each case. Further, the Potency result in the experiment on CP247, with CP250, in the experiment with CP252 and in the experiment on CP256 was “inactive” throughout.

With `C=CCN(C1=NCCN1)c1c(Cl)cccc1Cl`, the Potency result with CP203, in the experiment on CP211, in the experiment on CP215, in the experiment with CP217, in the experiment on CP237 and in the experiment on CP238 was “inactive” each time. The Potency entry in the experiment with CP247, with CP250, in the experiment with CP252 and in the experiment on CP256 was “inactive” throughout.

Consider `[O]=[Cr](=[O])([OH])[O][Cr](=[O])(=[O])[OH]`, for which the Potency entry in the experiment with CP203, in the experiment with CP211, in the experiment with CP215, in the experiment with CP217, in the experiment with CP238 and with CP247 was “inactive” each time. Also, the Potency entry in the experiment on CP250, in the experiment with CP252 and in the experiment on CP256 was “inactive” in each case. Besides, the Potency in the experiment on CP237 was 11.2 µM (active).

With `CC(Cc1ccccc1)NC=O` (centres undefined), the Potency entry with CP203, with CP211, in the experiment with CP215, with CP217, in the experiment with CP237 and in the experiment on CP238 was “inactive” each time. In addition, the Potency entry with CP247, with CP250, in the experiment on CP252 and with CP256 was “inactive” each time.

For `Clc1ccc(C2(Cn3cncn3)OCCO2)c(Cl)c1`, the Potency result in the experiment with CP203, in the experiment on CP211, in the experiment with CP215, in the experiment with CP217, in the experiment on CP237 and in the experiment with CP238 was “inactive” throughout. Further, the Potency result in the experiment on CP247, in the experiment with CP250, with CP252 and in the experiment on CP256 was “inactive” each time.

Take `CC(C)Nc1ccc(Nc2ccccc2)cc1`: the Potency is 8.49 µM (active) in the experiment with CP203; 3790 nM (active) in the experiment with CP211; 4260 nM (active) with CP215; 5010 nM (active) in the experiment on CP217; 7.94 µM (active) in the experiment on CP237; 10 µM (active) in the experiment with CP238. Also, the Potency in the experiment on CP247 was 4470 nM (active); with CP250 it was 5010 nM (active); with CP252, 7.08 µM (active); with CP256 it was 7.94 µM (active).

Take `O=Cc1ccco1`: the Potency entry with CP203, in the experiment on CP211, with CP215, with CP217, with CP237 and in the experiment with CP238 was “inactive” each time. Moreover, the Potency result in the experiment on CP247, in the experiment with CP250, with CP252 and in the experiment on CP256 was “inactive” throughout.

On to `CCCCCl`, for which the Potency entry in the experiment with CP203, in the experiment on CP211, in the experiment with CP215, with CP217, with CP237 and in the experiment on CP238 was “inactive” each time. Further, the Potency result with CP247, in the experiment on CP250, in the experiment on CP252 and with CP256 was “inactive” throughout.

Consider `C[N+]1(C)CCCCC1COC(=O)C(O)(c1ccccc1)c1ccccc1` (centres undefined), for which the Potency result in the experiment on CP203, with CP211, with CP215, with CP217, with CP237 and in the experiment on CP238 was “inactive” throughout. Also, the Potency result in the experiment with CP247, in the experiment on CP250 and with CP252 was “inactive” in each case.

With `O=C1CN(O)C(c2ccccc2)=c2cc(Cl)ccc2=N1`, the Potency entry with CP203, in the experiment on CP211, in the experiment on CP215, in the experiment with CP217, in the experiment on CP237 and with CP238 was “inactive” each time. The Potency entry in the experiment on CP247, in the experiment with CP250, in the experiment with CP252 and in the experiment with CP256 was “inactive” each time.

On to `ClCC1CO1` (centres undefined), for which the Potency entry in the experiment with CP203, in the experiment with CP211, in the experiment with CP215, with CP217, in the experiment on CP237 and with CP238 was “inactive” throughout. For the same compound, the Potency entry in the experiment on CP247, in the experiment on CP250, in the experiment on CP252 and in the experiment on CP256 was “inactive” throughout.

For `Cn1sc(Cl)cc1=O`, the Potency result in the experiment on CP203, in the experiment on CP211, in the experiment with CP215, in the experiment with CP217, in the experiment on CP237 and with CP238 was “inactive” in each case. In addition, the Potency result with CP247, with CP250, in the experiment on CP252 and in the experiment on CP256 was “inactive” throughout.

Take `CCCCCCCCOC(=O)c1ccccc1C(=O)OCCCCCCCC`: the Potency result in the experiment with CP203, with CP211, in the experiment with CP215, in the experiment with CP217, with CP237 and with CP238 was “inactive” throughout. For the same compound, the Potency result in the experiment with CP247, with CP250, with CP252 and in the experiment with CP256 was “inactive” each time.

In the case of `CCON=O`, the Potency result with CP203, with CP211, with CP215, in the experiment with CP217, in the experiment on CP237 and in the experiment on CP238 was “inactive” in each case. For the same compound, the Potency entry in the experiment on CP247, with CP250, with CP252 and in the experiment with CP256 was “inactive” in each case.

Take `CCCC(C)(COC(N)=O)COC(=O)NC1CC1` (centres undefined): the Potency result in the experiment with CP203, with CP211, with CP215, in the experiment with CP217, in the experiment on CP237 and in the experiment with CP238 was “inactive” each time. Besides, the Potency result with CP247, in the experiment on CP250, with CP252 and in the experiment on CP256 was “inactive” throughout.

For `C=CCN1CCC23c4c5ccc(O)c4O[C@H]2C(=O)CC[C@@]3(O)C1C5` (some centres undefined), the Potency result in the experiment on CP203, in the experiment on CP211, in the experiment on CP215, in the experiment on CP217, in the experiment with CP237 and with CP238 was “inactive” throughout. The Potency result with CP247, in the experiment on CP250, in the experiment on CP252 and with CP256 was “inactive” each time.

`c1ccc2sc(SNC3CCCCC3)nc2c1`: the Potency result in the experiment with CP203, with CP211, in the experiment with CP215, in the experiment on CP217, in the experiment with CP237 and with CP238 was “inactive” each time. The Potency result with CP247, in the experiment on CP250, with CP252 and in the experiment on CP256 was “inactive” in each case.

As to `NCC(O)c1cccc(O)c1` (centres undefined), the Potency entry in the experiment with CP203, with CP211, in the experiment on CP215, with CP217, in the experiment with CP237 and in the experiment on CP238 was “inactive” throughout. Moreover, the Potency entry in the experiment on CP247, in the experiment with CP250, with CP252 and in the experiment on CP256 was “inactive” throughout.

Take `N#CN`: the Potency result with CP203, in the experiment with CP211, in the experiment on CP215, with CP217, with CP237 and in the experiment with CP238 was “inactive” throughout. In addition, the Potency result in the experiment on CP247, in the experiment with CP250, with CP252 and in the experiment on CP256 was “inactive” in each case.

`O=[N+]([O-])c1ccccc1`: the Potency entry in the experiment with CP203, in the experiment with CP211, in the experiment on CP215, with CP217, with CP237 and with CP238 was “inactive” throughout. Also, the Potency entry in the experiment with CP247, with CP250, in the experiment on CP252 and with CP256 was “inactive” throughout.
